According to the supplement of paper PMC3334620:
Over roughly 33,000 sequences, “E-score (-0.5 to 0.5)” has its median near -0.013; the highest 2% begin near 0.3. The full list was thinned out, with the highest values kept by preference.

Target: T1, Msn1 (UniProt P22148)
T1 sequence: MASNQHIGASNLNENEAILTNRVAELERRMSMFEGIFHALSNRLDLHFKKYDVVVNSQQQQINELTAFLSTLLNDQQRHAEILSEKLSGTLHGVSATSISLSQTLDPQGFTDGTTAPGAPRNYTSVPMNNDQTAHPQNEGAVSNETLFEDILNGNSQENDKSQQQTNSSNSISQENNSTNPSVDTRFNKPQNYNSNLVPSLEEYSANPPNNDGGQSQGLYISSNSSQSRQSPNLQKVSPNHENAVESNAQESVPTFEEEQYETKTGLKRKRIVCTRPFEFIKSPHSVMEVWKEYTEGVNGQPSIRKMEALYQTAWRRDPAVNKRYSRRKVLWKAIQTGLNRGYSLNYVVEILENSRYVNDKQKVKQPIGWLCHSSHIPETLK
Test: PBM E-score (8-mer binding enrichment) (E-score (-0.5 to 0.5)); higher = stronger / more preferred TF binding
Conditions: protein concentration: 200 nM; construct: GST-full length
Method: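 Universal 'all 10-mer' protein binding microarrays (Agilent AMADID 015681) probed with GST-tagged S. cerevisiae TFs (full-length or DBD) made by in vitro transcription/translation (PURExpress), about 100-200 nM. Bound TF was detected with fluorescent anti-GST. Each ungapped 8-mer (which stands for itself and its reverse complement) is scored by the PBM enrichment score (E-score), a modified Wilcoxon-Mann-Whitney statistic from -0.5 to +0.5, computed with the Universal PBM Analysis Suite. Scale: above 0.35 generally sequence-specific binding.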

Sequence | PBM E-score
TAATGGAA | 0.151
GTCTTGGA | 0.0469
CTATGTAC | 0.189
ACCGACAA | 0.268
TCCTGAGA | 0.0942
CATTGTAC | 0.0768
AGTGTCCA | 0.219
CGCTATGC | -0.215
ATGTCTTA | 0.423
ATGTCAGA | 0.265
TCATGTCA | 0.252
CAGCTAGC | -0.19
ACTAACGC | -0.108
CGACATTC | 0.332
CAGTGCTC | -0.259
ACATGCGT | 0.0734
ACATGGAT | 0.162
ATGTCCTC | 0.481
GTCCGGAC | 0.406
CCATTAAC | 0.139
CTCCTACA | -0.187
ATCTGTTA | 0.183
CCATATTC | -0.0353
GTCCTAGA | 0.342

Sequence | PBM E-score
GACACACC | 0.235
AACTTGTG | 0.132
ACGTGTCT | 0.16
GAGTAGGA | -0.151
GACGGAAA | 0.106
GACAGACC | 0.0373
CCACATTA | -0.107
ACAACGGG | 0.161
TAGAAGGA | -0.21
ATCTTTGG | -0.0763
GTCGGATA | 0.0474
TGGTACCA | -0.0646
ATATTCCC | 0.0634
CGCGGACG | 0.181
GGAAGAAC | -0.012
GGGACCAC | -0.255
CATGTCCA | 0.463
CTTGGGCC | -0.266
ATGTCGTA | 0.395
ATATTCGG | 0.11
GGGACATA | 0.488
ATTTGTAA | 0.169
GTGACAAA | 0.423
CATGTCAG | 0.208

Sequence | PBM E-score
GCACATGA | -0.0829
ACCGGACT | 0.0676
AACCTGGT | 0.00051
ACGACAAT | 0.24
GACACAAA | 0.395
GACTGCAA | -0.16
AGTAGGCA | -0.07
CAACGTTG | 0.128
AGTAACGC | -0.119
AGTTACAT | -0.0774
AATAGACA | 0.259
ACTGGTTC | -0.0366
CTTTGTAC | 0.322
AATGCCCC | -0.197
CCACGACA | 0.179
TAAGACAA | 0.395
GCCTGACC | -0.234
AAGTACAT | 0.356
CGTAAGTA | 0.0282
TATCGGGA | 0.178
GTGTACAC | 0.162
TTGGAAAA | 0.0431
CATTCTAG | -0.0107
ACAAACGT | 0.244

Sequence | PBM E-score
ACTTCCAG | -0.219
AAATTAAA | 0.355
GCTACCGA | -0.00569
GTTGTCCA | 0.381
GAGACAAA | 0.442
GGTCAAAC | 0.114
AGTAAGCG | -0.082
TCGGACCA | 0.12
CGGACAAG | 0.418
CCCAGGAC | 0.0729
CAGATGTC | 0.347
GAACGTCC | 0.206
CTTAGCAC | -0.0653
AAATTGTC | 0.449
CATGTCCG | 0.436
GTTGGATA | 0.0207
GAAGTCCC | -0.0665
GCGCGATA | 0.119
AACGGACT | -0.00389
TGGACACA | 0.427
ATGACAAG | 0.298
CGATGAGC | -0.17
ACGTCATA | 0.235
ACTCGTAC | -0.0875
